Results on 40 compounds are retold here after PubChem BioAssay (NCI).

This is part of a sample that, as a whole, favours compounds with a hit. Of some 79,000 tested, about 15% had one in any assay. Active and inactive are the calls of the source. No stated cut-off is given here; in the data, active means growth inhibition above about 70%; inactive means the rest.

The nature of the first assay: NCI Yeast Anticancer Drug Screen. Data for the sgs1 mgt1 strain (AID 161).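 Further: 0% = growth of cultures given vehicle only.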 Conditions: S. cerevisiae sgs1 mgt1 strain, at 50.0 µM, stronger effect = higher value. In short, it runs like this:
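This yeast growth screen uses a strain with defined DNA-repair lesions; compound-treated growth is compared with vehicle-treated growth.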
Regarding `CCP(=S)(CC)P(=S)(CC)CC`, the growth inhibition is -14.6% (inactive).
Same read-out and setting: in the case of `Cc1cccc(C)c1NC(N)=S` it was -10.6% (inactive); in that of `Nc1ccc(C(=O)O)cc1[As](O)O`, 5.95% (inactive); in that of `FC(F)(F)c1cccc(NC2=NCCS2)c1`, 0% (inactive).
The same measure, in the same setting: in the case of `CC(C)C1C=Cc2ccccc21` (stereo not given) it was 4.45% (inactive).
For the compound `CCOP(=O)(CC(N)=O)OCC`, the growth inhibition is 3.5% (inactive).
Still for that read-out and setting: then `O=c1[nH]cnc2c1ncn2-c1ccc(N(CCCl)CCCl)cc1`, with 16% (inactive).
The same measure, in the same setting: then `CCN1C(=O)NC(=O)C(C)(N2CCCCC2)C1=O` (stereo not given), with 25.9% (inactive).
Same read-out and setting: in the case of `C1CN1[PH+](N1CC1)N1CC1.[C-]#[O+].[C-]#[O+].[C-]#[O+].[C-]#[O+].[C-]#[O+].[W]` it was -21% (inactive).
Take `O=C(NCC(O)CO)c1cc(N(CCCl)CCCl)c([N+](=O)[O-])cc1[N+](=O)[O-]` (stereo not given): the growth inhibition is -10.5% (inactive).
The same measure, in the same setting: then `CCCCCCNP(=O)(OCC)OCC`, with 5.3% (inactive); and `CCC1(CCC(C)C)C(=O)NC(=O)N(c2ccccc2)C1=O` (stereo not given), with -4.5% (inactive).
For the compound `O=N[O-].O=N[O-].[NH2-].[NH2-].[NH2-].[NH2-].[Ni]`, the growth inhibition is 19.6% (inactive).
With `Oc1cccc(/C=N\NC(=S)NC2CN3CCC2CC3)c1` (stereo not given), the growth inhibition is -5.85% (inactive).
On the same count and under the same terms, in the case of `CCN1/C(=C/C=C2\CCC(/C=C/c3sc4ccc(Cl)cc4[n+]3CC)=C2N(c2ccccc2)c2ccccc2)Sc2ccc(Cl)cc21` it was 64.9% (inactive).
Regarding `COC(=O)C(Cl)Cl`, the growth inhibition was -1.85% (inactive).
Same read-out and setting: in the case of `CO[C@@]12[C@@H]3N[C@@H]3CN1C1=C(C(=O)C(NCCC#N)=C(C)C1=O)[C@@H]2COC(N)=O` it was -13.1% (inactive); in that of `O=S(=O)(N=S(CCCl)CCCl)c1ccccc1`, 24.3% (inactive); in that of `Cc1ccc2nc(CCl)[nH]c2c1`, 34% (inactive).
Same read-out and setting: then `CCOC(=O)C(Cc1c[nH]c2ccccc12)NC(=O)/C=C/N(CCCl)CCCl` (stereo not given), with 17% (inactive); and `O=c1c2cc(Br)cc(Br)c2nc(CCCl)n1-c1ccc(O)c([N+](=O)[O-])c1`, with -9.95% (inactive); and `O=C(O)CCCC(=O)CCCC(=O)O.[Pb]`, with -11.7% (inactive).
`CC(C)=NNC1=NC(C)(C)P(=O)(N2CCCC2C(=O)O)S1` (stereo not given): the growth inhibition is -0.45% (inactive).
Same read-out and setting: then `O=C(NN=C1CCN(Cc2ccccc2)CC1)C(O)(c1ccccc1)c1ccccc1`, with 13.8% (inactive); and `CC1=C(C)C(=O)O[C@@H]([C@](C)(O)[C@]2(O)CC[C@@]3(O)[C@@H]4C[C@H]5O[C@]56[C@@H](O)C=CC(=O)[C@]6(C)[C@H]4CC[C@]23C)C1`, with 10.7% (inactive); and `CN1C2CCC1CC(OC(=O)c1cccc(O)c1)C2` (stereo not given), with 0.9% (inactive).
The same measure, in the same setting: then `COC(=O)CP(=O)(OC)OCC(F)(F)F` (stereo not given), with -23.5% (inactive).
The same measure, in the same setting: then `CCC1(/C=C/C(C)C)C(=O)NC(=S)NC1=O`, with -0.8% (inactive).
As to `CCC(CN)c1ccccc1` (stereo not given), the growth inhibition was 2.75% (inactive).
On the same count and under the same terms, then `C=CCOCC1CO1` (stereo not given), with 11.1% (inactive).
Consider `O=N[O-].O=N[O-].[Co].[NH-]CC[N-]CCO.[NH-]CC[N-]CCO`, for which the growth inhibition was 17.1% (inactive).
On the same count and under the same terms, then `c1ccc(NC2CCN(C3(c4ccccc4)CCCCC3)CC2)cc1`, with -6.85% (inactive).
Same read-out and setting: in the case of `COC(=O)C1=C(O)C(C(=O)OC)C2/C(=[N+](/[O-])O)c3c(cc([N+](=O)[O-])cc3[N+](=O)[O-])C1C2[N+](=O)[O-]` (stereo not given) it was 87.8% (active).
Still for that read-out and setting: then `CCOP(=O)(/C=C/c1cc(OC)ccc1OC)OCC`, with -32.4% (inactive).
Turning to `[C-]#[O+].[C-]#[O+].[C-]#[O+].[C-]#[O+].[Cr].c1ccc(P(CCP(CCP(c2ccccc2)c2ccccc2)c2ccccc2)CCP(c2ccccc2)c2ccccc2)cc1` (stereo not given), the growth inhibition was 29.2% (inactive).
On the same count and under the same terms, then `[I][Hg][CH]1CCC2CCCC1O2` (stereo not given), with 99.8% (active); and `COc1ccccc1[As](=O)(O)c1ccccc1`, with -1.45% (inactive).
Same read-out and setting: then `COc1ccc(C(C)(C)CC(C)(C)C)cc1`, with 32.8% (inactive); and `O=C1CN2CCC1CC2`, with -3.25% (inactive); and `CCCC(NC(=O)CCl)C(=O)O` (stereo not given), with -11.4% (inactive).

A further assay is described as follows: NCI Yeast Anticancer Drug Screen. Data for the cln2 rad14 strain (AID 165).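 Further: 0% = growth equal to vehicle treated cultures.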 Conditions: S. cerevisiae cln2 rad14 strain, at 50.0 µM, stronger effect = higher value. The essentials:
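Growth inhibition, relative to vehicle-treated controls, is the read-out. The test organism is a yeast strain with defined genetic alterations, cln2 rad14.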
As to `CCP(=S)(CC)P(=S)(CC)CC`, the growth inhibition was -9.2% (inactive).
Turning to `Cc1cccc(C)c1NC(N)=S`, the growth inhibition was -86.7% (inactive).
On the same count and under the same terms, in the case of `Nc1ccc(C(=O)O)cc1[As](O)O` it was -6.4% (inactive).
Take `FC(F)(F)c1cccc(NC2=NCCS2)c1`: the growth inhibition was -5.6% (inactive).
Same read-out and setting: then `CC(C)C1C=Cc2ccccc21` (stereo not given), with -13.1% (inactive); and `CCOP(=O)(CC(N)=O)OCC`, with 0.1% (inactive).
On the same count and under the same terms, then `O=c1[nH]cnc2c1ncn2-c1ccc(N(CCCl)CCCl)cc1`, with -20.5% (inactive); and `CCN1C(=O)NC(=O)C(C)(N2CCCCC2)C1=O` (stereo not given), with 15.2% (inactive); and `C1CN1[PH+](N1CC1)N1CC1.[C-]#[O+].[C-]#[O+].[C-]#[O+].[C-]#[O+].[C-]#[O+].[W]`, with -43.9% (inactive).
On to `O=C(NCC(O)CO)c1cc(N(CCCl)CCCl)c([N+](=O)[O-])cc1[N+](=O)[O-]` (stereo not given), for which the growth inhibition was -63.6% (inactive).
Still for that read-out and setting: in the case of `CCCCCCNP(=O)(OCC)OCC` it was 6.8% (inactive); in that of `CCC1(CCC(C)C)C(=O)NC(=O)N(c2ccccc2)C1=O` (stereo not given), 7.2% (inactive).
Regarding `O=N[O-].O=N[O-].[NH2-].[NH2-].[NH2-].[NH2-].[Ni]`, the growth inhibition is -48.7% (inactive).
On the same count and under the same terms, then `Oc1cccc(/C=N\NC(=S)NC2CN3CCC2CC3)c1` (stereo not given), with -4.45% (inactive); and `CCN1/C(=C/C=C2\CCC(/C=C/c3sc4ccc(Cl)cc4[n+]3CC)=C2N(c2ccccc2)c2ccccc2)Sc2ccc(Cl)cc21`, with 4.05% (inactive); and `COC(=O)C(Cl)Cl`, with -47.9% (inactive).
As for `CO[C@@]12[C@@H]3N[C@@H]3CN1C1=C(C(=O)C(NCCC#N)=C(C)C1=O)[C@@H]2COC(N)=O`, the growth inhibition was 10.6% (inactive).
As to `O=S(=O)(N=S(CCCl)CCCl)c1ccccc1`, the growth inhibition is -7.95% (inactive).
The same measure, in the same setting: in the case of `Cc1ccc2nc(CCl)[nH]c2c1` it was 18.4% (inactive); in that of `CCOC(=O)C(Cc1c[nH]c2ccccc12)NC(=O)/C=C/N(CCCl)CCCl` (stereo not given), 0.25% (inactive); in that of `O=c1c2cc(Br)cc(Br)c2nc(CCCl)n1-c1ccc(O)c([N+](=O)[O-])c1`, 16.3% (inactive).
Still for that read-out and setting: in the case of `O=C(O)CCCC(=O)CCCC(=O)O.[Pb]` it was -36.1% (inactive); in that of `CC(C)=NNC1=NC(C)(C)P(=O)(N2CCCC2C(=O)O)S1` (stereo not given), -2.3% (inactive).
Same read-out and setting: in the case of `O=C(NN=C1CCN(Cc2ccccc2)CC1)C(O)(c1ccccc1)c1ccccc1` it was -8.5% (inactive); in that of `CC1=C(C)C(=O)O[C@@H]([C@](C)(O)[C@]2(O)CC[C@@]3(O)[C@@H]4C[C@H]5O[C@]56[C@@H](O)C=CC(=O)[C@]6(C)[C@H]4CC[C@]23C)C1`, 13.4% (inactive).
On to `CN1C2CCC1CC(OC(=O)c1cccc(O)c1)C2` (stereo not given), for which the growth inhibition is 4.95% (inactive).
Still for that read-out and setting: in the case of `COC(=O)CP(=O)(OC)OCC(F)(F)F` (stereo not given) it was -6% (inactive); in that of `CCC1(/C=C/C(C)C)C(=O)NC(=S)NC1=O`, 0.85% (inactive); in that of `CCC(CN)c1ccccc1` (stereo not given), 0.65% (inactive).
Still for that read-out and setting: in the case of `C=CCOCC1CO1` (stereo not given) it was -8.6% (inactive); in that of `O=N[O-].O=N[O-].[Co].[NH-]CC[N-]CCO.[NH-]CC[N-]CCO`, 14.9% (inactive); in that of `c1ccc(NC2CCN(C3(c4ccccc4)CCCCC3)CC2)cc1`, -45.6% (inactive).
Consider `COC(=O)C1=C(O)C(C(=O)OC)C2/C(=[N+](/[O-])O)c3c(cc([N+](=O)[O-])cc3[N+](=O)[O-])C1C2[N+](=O)[O-]` (stereo not given), for which the growth inhibition is 66.3% (inactive).
Still for that read-out and setting: in the case of `CCOP(=O)(/C=C/c1cc(OC)ccc1OC)OCC` it was -24.5% (inactive).
On the same count and under the same terms, then `[C-]#[O+].[C-]#[O+].[C-]#[O+].[C-]#[O+].[Cr].c1ccc(P(CCP(CCP(c2ccccc2)c2ccccc2)c2ccccc2)CCP(c2ccccc2)c2ccccc2)cc1` (stereo not given), with 16.8% (inactive).
On the same count and under the same terms, then `[I][Hg][CH]1CCC2CCCC1O2` (stereo not given), with 99% (active); and `COc1ccccc1[As](=O)(O)c1ccccc1`, with -47.6% (inactive); and `COc1ccc(C(C)(C)CC(C)(C)C)cc1`, with 12.1% (inactive).
In the case of `O=C1CN2CCC1CC2`, the growth inhibition is 12.6% (inactive).
The same measure, in the same setting: in the case of `CCCC(NC(=O)CCl)C(=O)O` (stereo not given) it was -73.8% (inactive).
